In the library only some 20% were active in any assay of this set; here they are far more common.
HCMV antiviral: human cytomegalovirus inhibition; AID 1259415; HFF cells, HCMV-luciferase reporter, 72 h; active compounds read low; 4.5% of 410,000 active; activity change, negative = inhibition, % at 57.5 µM; in the data active = activity change below about -60%; inconclusive = no clear call, values can overlap the other calls; inactive = above about -39%; note: % is set by controls: 0 for no effect and ±100 for the full control effect
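Compounds were evaluated in HFFs infected with an HCMV luciferase reporter virus (MOI 1 PFU/cell). Luciferase in lysates collected 72 h post infection served as the replication measure.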
Pf growth 48h: inhibits P. falciparum growth in the first generation, 48 h; P. falciparum luciferase growth in erythrocytes, 48 h; Potency, µM (top dose mostly 28.7 µM), inactives show at the top dose activity change, negative = inhibition, hits mostly inhibitors; 5.9% of 310,000 active; AID 504832; note: potency is the fitted concentration of half-maximal effect; % is set by controls: 0 for no effect and ±100 for the full control effect
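Growth was read as firefly luciferase luminescence after a 48 h, 37 C, 5% CO2 exposure of compounds to reporter-bearing P. falciparum cultures (0.1% parasitemia, 2% hematocrit final) in Albumax-supplemented RPMI 1640.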
Pf growth 96h: inhibits malaria parasite growth, 96 h; AID 504834; 6.9% of 320,000 active; P. falciparum luciferase reporter growth, 96 h; Potency, µM (highest dose often 28.7 µM), for the others: at the highest dose activity change, negative = inhibition, usual class: inhibitors; note: potency is the fitted concentration of half-maximal effect; % is set by controls: 0 for no effect and ±100 for the full control effect
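Cell-based qHTS: luciferase-tagged P. falciparum in erythrocytes (2% hematocrit, 0.05% parasitemia final) incubated with compounds for 96 hours, 37 C, 5% CO2; luciferase detection reagent then added and luminescence measured.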
Cycloheximide cs: affects cycloheximide protein synthesis inhibition readout, counter-screen. 12% of 300,000 active. cell reporter, cycloheximide protein synthesis inhibition counterscreen. max response, %. AID 2314; in the data active = max response mostly above about 13%, no sharp cut-off; inactive = mostly below about 14%; note: read at 38.3 µM for the half of the compounds with a filed dose; 0% is about no effect
Shiga inhibitor: blocks Shiga toxin action in Vero cells; Vero cells, Shiga toxin protein synthesis inhibition reporter; inhibition, % at 38.7 µM; 9.2% of 290,000 active; in the data active = inhibition mostly above about 28%, no sharp cut-off; inactive = mostly below about 43%; note: 0% is about no effect
The depositor's hits bear a star. Unless noted, calls come from the whole dose curve; as a rule, active = well fitted inhibition curve with a large enough effect; inconclusive = small, poorly fitted or top-dose-only effect, or another doubt; inactive = no such curve, though single readings can be large or run the other way.

What do the screens show for `C[C@@H](C(=O)Nc1ccc2ccccc2c1)[C@H]1C[C@]1(C)[C@H](NC(=O)OCc1ccccc1)c1ccccc1`?
HCMV antiviral: inconclusive; Pf growth 48h: inconclusive; Pf growth 96h: 10µM*; Cycloheximide cs: 19*; Shiga inhibitor: 51*

How did COc1ccccc1NCC(=O)NNC(C)C(=O)Nc1cccc(Cl)c1 (stereo not drawn) do in these assays?
HCMV antiviral: -15; Pf growth 48h: 0%; Pf growth 96h: 1%; Cycloheximide cs: -2; Shiga inhibitor: 4

What do the screens show for `COc1ccc(NC(=O)CNC(=O)C2CCCCC2)cc1`?
HCMV antiviral: 67; Pf growth 48h: 55%; Pf growth 96h: -11%; Cycloheximide cs: 22*; Shiga inhibitor: 20

How did Cc1ccc(-n2c(=O)c3c4c(sc3n(Cc3cccc(Cl)c3)c2=O)CCC4)cc1C do in these assays?
HCMV antiviral: 8

Results for O=C(NCCC1CCCCN1S(=O)(=O)c1cccs1)C(=O)Nc1ccc(F)cc1 (stereo not drawn) ?
HCMV antiviral: -5; Pf growth 48h: -1%; Pf growth 96h: -19%

Results for COc1ccc(CC(=O)Nc2nc3c(s2)CCCC3)cc1 ?
HCMV antiviral: -37

What do the screens show for `O=C(NCC(c1cccs1)N1CCOCC1)c1ccc(Cl)c([N+](=O)[O-])c1` (stereo not drawn)?
HCMV antiviral: -37; Pf growth 48h: -9%; Pf growth 96h: 8%; Cycloheximide cs: 1; Shiga inhibitor: -7

How did Cc1ccc(NC(=O)c2cccc(N3CCCS3(=O)=O)c2)cc1C do in these assays?
HCMV antiviral: 83

How did COc1ccc(S(=O)(=O)N2CCN(c3cc(-c4ccccc4)nc4ncnn34)CC2)cc1 do in these assays?
HCMV antiviral: -73*; Pf growth 48h: -18%; Pf growth 96h: 24%; Cycloheximide cs: -2; Shiga inhibitor: -6

Results for CC1C(=O)C(C)(C)C(=O)OC1c1ccccc1 (stereo not drawn) ?
HCMV antiviral: -39; Pf growth 48h: 35%; Pf growth 96h: 59%; Cycloheximide cs: 0; Shiga inhibitor: -4

Results for COC(=O)c1cccnc1-n1c(=O)c2cccnc2n(CC(=O)Nc2ccccc2F)c1=O ?
HCMV antiviral: 9

What do the screens show for `CCC(=O)N/N=C/c1ccc(-c2ccc(Cl)cc2)o1`?
HCMV antiviral: 69; Pf growth 48h: 51%; Pf growth 96h: inconclusive; Cycloheximide cs: 34*; Shiga inhibitor: 67*

What do the screens show for `FC(F)(F)C(Oc1nc(NC2CCCCC2)nc(N2CCOCC2)n1)C(F)(F)F`?
HCMV antiviral: 15; Pf growth 48h: 12µM*; Pf growth 96h: inconclusive; Cycloheximide cs: -1; Shiga inhibitor: 1

How did O=C(OCC(=O)c1ccc[nH]1)c1ccc2ccccc2n1 do in these assays?
HCMV antiviral: 27; Pf growth 48h: -2%; Pf growth 96h: 35%; Cycloheximide cs: 19*; Shiga inhibitor: 18

What do the screens show for `CC(=O)c1ccc(NC2OC(C)C(O)C(O)C2O)cc1` (stereo not drawn)?
HCMV antiviral: 67; Pf growth 48h: 17%; Cycloheximide cs: 1; Shiga inhibitor: -1

What do the screens show for `Cc1ccc(C)c(NC(=O)CSc2nnc(-c3cc(C)[nH]n3)n2N)c1`?
HCMV antiviral: -19; Pf growth 48h: inconclusive; Pf growth 96h: inconclusive; Cycloheximide cs: 4; Shiga inhibitor: -2

Results for Nc1c(N(CCC2=CCCCC2)C(=O)Cc2ccc(F)cc2)c(=O)[nH]c(=O)n1Cc1ccccc1 ?
HCMV antiviral: -16; Pf growth 48h: 9.3µM*; Pf growth 96h: inconclusive

Results for Cc1cc(Br)ccc1NC(=O)CN(C)C(=O)C1CSC2(C)CCC(=O)N12 (stereo not drawn) ?
HCMV antiviral: 13; Pf growth 48h: -14%; Pf growth 96h: -1%

How did CC1CCCCC1NC(=O)CCN1C(=O)C2C3C=CC(C3)C2C1=O (stereo not drawn) do in these assays?
HCMV antiviral: -13; Pf growth 48h: 28%; Pf growth 96h: 2%; Cycloheximide cs: -2; Shiga inhibitor: -11

Results for COc1ccccc1N1CCN(c2ncnc3c2cnn3C)CC1 ?
HCMV antiviral: 8

What do the screens show for `CCC[C@H]1[C@@H](NS(=O)(=O)c2ccc3ccccc3c2)CC[C@@]23CCCN2C(=O)CCC[C@@H]13`?
HCMV antiviral: -14

Results for CC(=O)Nc1ccc(OCC(O)Cn2nc(C)c(Br)c2C)cc1 (stereo not drawn) ?
HCMV antiviral: -8; Pf growth 48h: inconclusive; Pf growth 96h: inconclusive; Cycloheximide cs: -4; Shiga inhibitor: -4

How did Cc1cccc(Nc2nc(N)nc(CN3CCC(C(N)=O)CC3)n2)c1C do in these assays?
HCMV antiviral: 31; Pf growth 48h: -3%; Cycloheximide cs: -2; Shiga inhibitor: 9

What do the screens show for `CCc1ccc(OCc2nc(-c3ccc(OC)c(OC)c3)no2)c(Br)c1`?
HCMV antiviral: 14

Results for COc1ccc(-c2noc(CN(C)Cc3ccccc3)n2)cc1 ?
HCMV antiviral: 50; Pf growth 48h: 21%; Pf growth 96h: inconclusive; Cycloheximide cs: 11*; Shiga inhibitor: 18

Results for CC1=C2CCC[C@]3(C)CCOC23C=CC1=O (stereo partly drawn) ?
HCMV antiviral: -1

How did CCCOc1ccc(NC(=O)CC2C(=O)N(c3ccc(F)cc3)C(=O)N2CC(C)C)cc1 (stereo not drawn) do in these assays?
HCMV antiviral: -31

What do the screens show for `CCN(C(=O)COC(=O)c1ccc([N+](=O)[O-])o1)c1cccc2ccccc12`?
HCMV antiviral: 32

What do the screens show for `Cc1ccc(O)c(C(=O)c2cnn(C(=O)c3cccc(S(=O)(=O)N(C)C)c3)c2)c1`?
HCMV antiviral: -28; Pf growth 48h: 17%; Pf growth 96h: 6%

Results for CC(=O)NCCNC(=O)c1nnc2n1CCN(C(=O)C1CCCCC1)C2 ?
HCMV antiviral: -17

How did Nc1nc(-c2ccc(Br)cc2)cs1 do in these assays?
HCMV antiviral: 4; Pf growth 48h: 73%; Pf growth 96h: 131%; Cycloheximide cs: 20*; Shiga inhibitor: 88*

What do the screens show for `Cc1ccccc1OCc1nc(-c2ccc(NC(=O)c3ccco3)cc2)no1`?
HCMV antiviral: inconclusive; Pf growth 48h: inconclusive; Pf growth 96h: inconclusive; Cycloheximide cs: 35*; Shiga inhibitor: 52*

What do the screens show for `O=C1N=C(N2CCN(c3cccc4ccccc34)CC2)S/C1=C/c1cccs1`?
HCMV antiviral: 12; Pf growth 48h: 8.3µM*; Pf growth 96h: 9.3µM*; Cycloheximide cs: 9; Shiga inhibitor: 1

How did CC(=O)C1=C(c2cccc([N+](=O)[O-])c2)N(C(C)=O)n2c(C)nnc2S1 do in these assays?
HCMV antiviral: -93*; Pf growth 48h: inconclusive; Pf growth 96h: inconclusive; Cycloheximide cs: 18*; Shiga inhibitor: 12

What do the screens show for `C=CCn1c(SCc2nc3ccccc3[nH]2)nnc1-c1cccc(OC)c1`?
HCMV antiviral: -27; Pf growth 48h: inconclusive; Pf growth 96h: inconclusive; Cycloheximide cs: 0; Shiga inhibitor: -15

Results for COc1ccc(-c2ccc(CNCc3ccccn3)o2)cc1Cl ?
Pf growth 48h: 5%; Pf growth 96h: inconclusive; Cycloheximide cs: 13*; Shiga inhibitor: 9

Results for COc1ccc(C2c3sc(=O)[nH]c3SC3C4CCC(C4)C23)cc1OC (stereo not drawn) ?
HCMV antiviral: -13; Pf growth 48h: inconclusive; Pf growth 96h: 9.3µM*; Cycloheximide cs: 1; Shiga inhibitor: 2

What do the screens show for `CC(=O)c1ccc(NC(=S)Nc2ccc(Br)c(Cl)c2)cc1`?
HCMV antiviral: -16; Pf growth 48h: -1%; Pf growth 96h: -1%; Cycloheximide cs: -1; Shiga inhibitor: -4

What do the screens show for `Cc1ccc(NC(=O)c2cc3nc(-c4ccccc4)cc(-c4ccccc4)n3n2)cc1`?
HCMV antiviral: -2

High-throughput results from PubChem.
